# Measurements reported in PubChem BioAssay (Tox21).
# Results filed as inconclusive are left out. Entries that show only a call come without a potency. Calls of active or inactive are those of the source. Calls follow the shape of the dose curve; as a rule, active = well fitted cell-killing curve with a large enough effect in the repeat runs; inconclusive = weak or mixed curves, or effect the other way; inactive = no such curve, though single readings can be large or run the other way. Non-standard residues stand in square brackets, D forms with d. Residues, ends and D or L forms follow the SMILES beside them. pGlu = O=C1CC[C@@H](C(=O)O)N1
# Test: qHTS assay to identify small molecule antagonists of the glucocorticoid receptor (GR) signaling pathway - cell viability counter screen (AID 720693); also: nearly all actives have a fitted effect of over 55% in size
# Conditions: GR-bla HeLa viability, CellTiter-Glo luminescence, 18 h, with 5 nM dexamethasone present; series mostly up to 58.5 µM
row,Compound,Potency
1,c1ccc2c(c1)Sc1ccccc1N2CCN1CCCC1,inactive
2,O=C(O)C1CCCN1 (stereo not given),inactive
3,CCCCC(=O)OCC(=O)[C@]1(O)Cc2c(O)c3c(c(O)c2[C@@H](O[C@H]2C[C@H](NC(=O)C(F)(F)F)[C@H](O)[C@H](C)O2)C1)C(=O)c1c(OC)cccc1C3=O,inactive

# Test: qHTS assay for identifying genotoxic compounds that show differential cytotoxicity against isogenic chicken DT40 cell lines with known DNA damage response pathways - wild type cell line (AID 743012); also: nearly all actives have a fitted effect of over 60% in size; also: potency is read from the fitted curve at half-maximal effect
# Conditions: DT40 wild type chicken cells viability, CellTiter-Glo, 40 h; series mostly up to 68.4 µM
# How it was run: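 Parental DNA repair-proficient DT40 cells, 300 per well, were pre-incubated ~0.5 h at 37 C/5% CO2, pin-dosed with compounds in DMSO, then incubated 40 h. Viability was read as CellTiter-Glo luminescence after 30 min at room temperature.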
row,Compound,Potency
1,CN[C@@H]1CCc2[nH]c3ccc(C(N)=O)cc3c2C1,inactive
2,FC(F)(F)C(F)(F)C(F)(F)C(F)(F)C(F)(F)C(F)(F)F,inactive
3,Nc1ncnc2c1ncn2CCOCP(=O)(O)O,inactive
4,CCCCCCCCCCCCCCCC(=O)OC[C@@H](NC(=O)C(Cl)Cl)[C@H](O)c1ccc([N+](=O)[O-])cc1,inactive
5,C/C(=C(\CCOC(=O)c1ccccc1)SS/C(CCOC(=O)c1ccccc1)=C(/C)N(C=O)Cc1cnc(C)nc1N)N(C=O)Cc1cnc(C)nc1N,10.6 µM (active)
6,CCOc1cc(-c2nccc3cc(OC)c(OC)cc23)cc(OCC)c1OCC,4.22 µM (active)
7,CCOC(=O)[C@H](CCc1ccccc1)N[C@@H](C)C(=O)N1CC2(C[C@H]1C(=O)O)SCCS2,inactive
8,CC(=O)N=c1sc(S(N)(=O)=O)nn1C,inactive
9,CN1[C@@H]2CCC[C@H]1CC(NC(=O)c1nn(C)c3ccccc13)C2 (stereo not given in full),inactive
10,O=C(O[C@H]1CN2CCC1CC2)N1CCc2ccccc2[C@@H]1c1ccccc1,11.9 µM (active)
11,CCC[C@@]1(CCc2ccccc2)CC(O)=C([C@H](CC)c2cccc(NS(=O)(=O)c3ccc(C(F)(F)F)cn3)c2)C(=O)O1,inactive
12,COC1=C(C(=O)O)N2C(=O)[C@@H](NC(=O)[C@H](N)C3=CCC=CC3)[C@H]2SC1,inactive
13,CCCCc1cc2c(=O)c(C(=O)OC)c[nH]c2cc1OCc1ccccc1,inactive
14,CCCCCCCCCCCCCCCCCC(=O)[O][Al],inactive
15,CCNC(=O)[C@@H]1CCCN1C(=O)[C@H](CCCN=C(N)N)NC(=O)[C@H](CC(C)C)NC(=O)[C@@H](Cc1c[nH]c2ccccc12)NC(=O)[C@H](Cc1ccc(O)cc1)NC(=O)[C@H](CO)NC(=O)[C@H](Cc1c[nH]c2ccccc12)NC(=O)[C@H](Cc1cnc[nH]1)NC(=O)[C@@H]1CCC(=O)N1,0.841 µM (active)
16,C/C=C(/CC[C@@H](C)[C@H]1CC[C@H]2C3=CC[C@H]4[C@H](C)[C@@H](O)CC[C@]4(C)[C@H]3CC[C@]12C)C(C)C,inactive

row,Compound,Potency
1,O=C(Nc1ccc(Br)cc1)c1cc(Br)c(Br)s1,26.6 µM (active)
2,COc1ccccc1N1CCN(CCCC(=O)c2ccc(F)cc2)CC1,13.3 µM (active)
3,C[C@H](N)C(=O)N[C@@H](C)P(=O)(O)O,inactive
4,NC[C@@H]1O[C@H](O[C@H]2[C@@H](O)[C@H](O[C@@H]3[C@@H](O)[C@H](N)C[C@H](N)[C@H]3O[C@H]3O[C@H](CO)[C@@H](O)[C@H](O)[C@H]3N)O[C@@H]2CO)[C@H](N)[C@@H](O)[C@@H]1O,inactive
5,O=P(O)(O)C(Sc1ccc(Cl)cc1)P(=O)(O)O,inactive
6,CC[C@H](C)[C@H](NC(=O)[C@H](Cc1ccccc1)NC(=O)[C@H](C)NC(=O)[C@H](CC(=O)O)NC(=O)[C@H](CCCCN)NC(=O)[C@H](CO)NC(=O)[C@@H]1CCCN1C(=O)[C@@H]1CCC(=O)N1)C(=O)NCC(=O)N[C@@H](CC(C)C)C(=O)N[C@@H](CCSC)C(N)=O ([pGlu]PSKDAFIGLM-NH2),inactive
7,Cc1cccc(Nc2ncccc2C(=O)O)c1C,inactive
8,CCCCCC(O)/C=C/C=O (stereo not given),inactive
9,OCCO[C@@H]1[C@@H](O)[C@H](O)[C@@H](CO)O[C@@H]1O,inactive
10,N[C@H](CCC(=O)O)C(=O)O,inactive
11,CC(O)CN(C)C (stereo not given),inactive
12,Cc1ccc(C2(O)CCN(CCCC(=O)c3ccc(F)cc3)CC2)cc1,11.9 µM (active)
13,CO[C@H]1O[C@@H]2O[C@@]3(C)CC[C@H]4[C@H](C)CC[C@@H]([C@H]1C)[C@@]24OO3,1.19 µM (active)
14,CC1=C(/C=C/C(C)=C/C=C/C(C)=C/C(=O)Oc2c(C)c(C)c3c(c2C)CC[C@@](C)(CCC[C@H](C)CCC[C@H](C)CCCC(C)C)O3)C(C)(C)CCC1,inactive
15,O=C(O)[C@@H](O)[C@H](O)[C@H](O)[C@@H](O)C(=O)O (tested in a mixture with another compound),inactive
16,O=C(Cn1c(=O)sc2ccc(Cl)cc21)N1CCN(CCO)CC1,inactive
